Records with an inconclusive call do not appear. Activity calls are given as the source filed them. Calls follow the shape of the dose curve; as a rule, active = well fitted curve in the direction sought with a large enough effect in the repeat runs; inconclusive = weak or mixed curves; inactive = no such curve, though single readings can be large; an effect the other way counts as inactive or inconclusive.
Assay: A CellTox Green Cytotoxicity Assay to monitor cytotoxicity in HepG2 cells - 8 hour (AID 1224890); also: nearly all actives have a fitted effect of over 45% in size; also: potency is read from the fitted curve at half-maximal effect
Conditions: CellTox Green fluorescence; series mostly up to 76.8 µM; cytotoxicity increase: at the top concentration
Procedure, shortened: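 HepG2 cells were seeded together with the CellTox Green dye at 600 cells/well, left 5 h at 37 C/5% CO2, then given compounds in DMSO. Fluorescence from dye bound to dead-cell DNA was read repeatedly over 40 h of treatment at 37 C.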
% is scaled to controls: 0 for no effect and ±100 for the full control effect.

Row | SMILES | cytotoxicity increase | Potency
1 | CCCCCO | -0.591% (inactive) | 
2 | O=[N+]([O-])c1ccccc1CCO | -9.5% (inactive) | 
3 | CC(O)C(C)O (stereo not drawn) | -3.37% (inactive) | 
4 | c1ccc(CN(Cc2ccccc2)Cc2ccccc2)cc1 | 0.885% (inactive) | 
5 | CC(CCl)OC(C)CCl (stereo not drawn) | -8.06% (inactive) | 
6 | CCC(=O)O[C@]1(C(=O)COC)[C@@H](C)C[C@H]2[C@@H]3CCC4=CC(=O)C=C[C@]4(C)C3(F)[C@@H](O)C[C@@]21C (stereo partly drawn) | -10.6% [at 35.3 µM] (inactive) | 
7 | Clc1ccccc1-c1nc(-c2ccncc2)no1 | 0.0955% [at 35.3 µM] (inactive) | 
8 | C=CC(C)(O)CC/C=C(/C)CCC=C(C)C (stereo not drawn) | -0.487% (inactive) | 
9 | CCOc1ccccc1O | -3.46% (inactive) | 
10 | C[Si](C)(C)O[Si](C)(C)O[Si](C)(C)C | -5.55% (inactive) | 
11 | CC(=O)S[C@H](C(=O)N[C@H]1Cc2ccccc2[C@H]2CCC[C@@H](C(=O)O)N2C1=O)C(C)C | -9.83% (inactive) | 
12 | CC/C=C/CCO | 8.35% (inactive) | 
13 | COC(=O)C(C)(C)C | 0.815% (inactive) | 
14 | S=c1[nH][nH]c(=S)s1 | -10.1% (inactive) | 
15 | Cc1cc(C)n(CO)n1 | -4.47% (inactive) | 
16 | O=C(O)c1ccccc1-n1cc(C(=O)O)c(=O)c2cc(Nc3c(F)cc(F)cc3Cl)c(Cl)cc21 | 8.61% (inactive) | 
17 | CC(=O)OCC(=O)[C@@]1(O)CC[C@H]2[C@@H]3CCC4=CC(=O)C=C[C@]4(C)[C@@]3(F)[C@@H](O)C[C@@]21C | 0.725% [at 35.3 µM] (inactive) | 
18 | CCC(C)CCCC(C)(C)O (stereo not drawn) | -13% (inactive) | 
19 | CCCCCCCCCCCCCCCCN |  | 21.3 µM (active)
20 | COc1ccc(/C=C/S(=O)(=O)NC(=O)c2ccc(C)cc2Cl)cc1 | -2.09% (inactive) | 

Row | SMILES | cytotoxicity increase | Potency
21 | N#Cc1ccc(CC(=O)c2cccc(C(F)(F)F)c2)cc1 | -9.87% (inactive) | 
22 | Cc1cccc(C)c1NC(=O)CN1CCCC1 | 0.526% [at 35.3 µM] (inactive) | 
23 | Cc1c(Nc2ncccc2C(=O)O)cccc1C(F)(F)F | 1.47% [at 35.3 µM] (inactive) | 
24 | O=C(O)c1cc(C(=O)O)cc([N+](=O)[O-])c1 | 0.307% (inactive) | 
25 | CCCCC(CC)COCCC#N (stereo not drawn) | 3.33% (inactive) | 
26 | O=C1c2ccccc2C(=O)C1c1ccc2ccccc2n1 | -10.4% [at 35.3 µM] (inactive) | 
27 | CCc1cnc(C(=O)O)c(C(=O)O)c1 | -4.25% (inactive) | 
28 | O=[N+]([O-])c1ccc(Cl)cc1Cl | 0.242% (inactive) | 
29 | CCCCCC1CCC(=O)O1 (stereo not drawn) | -0.716% (inactive) | 
30 | Nc1nc(Cl)nc2c1ncn2[C@H]1C[C@H](O)[C@@H](CO)O1 | -1.15% (inactive) | 
31 | O=Cc1ccc([N+](=O)[O-])cc1 | -2.55% (inactive) | 
32 | C=CC(O)CCCCC (stereo not drawn) | -2.12% (inactive) | 
33 | Nc1ccccc1Nc1ccccc1 | -8.48% (inactive) | 
34 | FC1(F)C(F)(F)C(F)(F)C2(F)C(F)(C1(F)F)C(F)(F)C(F)(F)C1(F)C(F)(F)C(F)(F)C(F)(F)C(F)(F)C12F (stereo not drawn) | -10.7% (inactive) | 
35 | C=C[Si]1(C)O[Si](C)(C=C)O[Si](C)(C=C)O[Si](C)(C=C)O1 (stereo not drawn) | 13.1% (inactive) | 
36 | OCCOc1cccc(OCCO)c1 | -12.7% (inactive) | 
37 | O=C(O)COCC(=O)O | 1.1% (inactive) | 
38 | CCCCCCCCCC(C)C=O (stereo not drawn) |  | 24.5 µM (active)
39 | CC(C)CCCCCCCOC(=O)c1ccc(C(=O)OCCCCCCCC(C)C)c(C(=O)OCCCCCCCC(C)C)c1 | -3.27% (inactive) | 

Assay: qHTS assay to identify small molecule antagonists of the estrogen receptor alpha (ER-alpha) signaling pathway using the BG1 cell line in the presence of 0.1 nM 17-beta-estradiol - cell viability counter screen (AID 1259241); also: nearly all actives have a fitted effect of over 40% in size
Conditions: VM7Luc4E2 (BG1) viability, CellTiter-Fluor protease, 22 h, 0.1 nM estradiol agonist added; series mostly up to 92.4 µM; activity change, negative = cytotoxicity: at the top concentration
Procedure, shortened: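 The cell line endogenously expresses full-length ER-alpha and carries four EREs driving luciferase. Cells are cultured 5 days hormone-free, treated 22 hr with compounds and 0.1 nM estradiol, then viability is read by fluorescence.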

Row | SMILES | activity change, negative = cytotoxicity
40 | CCCCCO | 16.5% (inactive)
41 | O=[N+]([O-])c1ccccc1CCO | 0% (inactive)
42 | CC(O)C(C)O (stereo not drawn) | 4.81% (inactive)
43 | c1ccc(CN(Cc2ccccc2)Cc2ccccc2)cc1 | 2.61% (inactive)
44 | CC(CCl)OC(C)CCl (stereo not drawn) | 17.4% (inactive)
45 | CCC(=O)O[C@]1(C(=O)COC)[C@@H](C)C[C@H]2[C@@H]3CCC4=CC(=O)C=C[C@]4(C)C3(F)[C@@H](O)C[C@@]21C (stereo partly drawn) | 2.94% [at 42.5 µM] (inactive)
46 | Clc1ccccc1-c1nc(-c2ccncc2)no1 | 5.77% [at 42.5 µM] (inactive)
47 | C=CC(C)(O)CC/C=C(/C)CCC=C(C)C (stereo not drawn) | 9.63% (inactive)
48 | CCOc1ccccc1O | -16.3% (inactive)
49 | C[Si](C)(C)O[Si](C)(C)O[Si](C)(C)C | 3.24% (inactive)
50 | CC(=O)S[C@H](C(=O)N[C@H]1Cc2ccccc2[C@H]2CCC[C@@H](C(=O)O)N2C1=O)C(C)C | -3.95% (inactive)
51 | CC/C=C/CCO | 5.16% (inactive)
52 | COC(=O)C(C)(C)C | 16.6% (inactive)
53 | S=c1[nH][nH]c(=S)s1 | 2.25% (inactive)
54 | Cc1cc(C)n(CO)n1 | 4.27% (inactive)
55 | O=C(O)c1ccccc1-n1cc(C(=O)O)c(=O)c2cc(Nc3c(F)cc(F)cc3Cl)c(Cl)cc21 | -5.02% (inactive)
56 | CC(=O)OCC(=O)[C@@]1(O)CC[C@H]2[C@@H]3CCC4=CC(=O)C=C[C@]4(C)[C@@]3(F)[C@@H](O)C[C@@]21C | 1.34% [at 42.5 µM] (inactive)
57 | CCC(C)CCCC(C)(C)O (stereo not drawn) | 2.45% (inactive)
58 | CCCCCCCCCCCCCCCCN | 3.41% [at 42.5 µM] (inactive)
59 | COc1ccc(/C=C/S(=O)(=O)NC(=O)c2ccc(C)cc2Cl)cc1 | 3.83% (inactive)

Row | SMILES | activity change, negative = cytotoxicity
60 | N#Cc1ccc(CC(=O)c2cccc(C(F)(F)F)c2)cc1 | 1.81% (inactive)
61 | Cc1cccc(C)c1NC(=O)CN1CCCC1 | -6.96% [at 42.5 µM] (inactive)
62 | Cc1c(Nc2ncccc2C(=O)O)cccc1C(F)(F)F | 7.28% [at 42.5 µM] (inactive)
63 | O=C(O)c1cc(C(=O)O)cc([N+](=O)[O-])c1 | 5.68% (inactive)
64 | CCCCC(CC)COCCC#N (stereo not drawn) | -24.8% (inactive)
65 | O=C1c2ccccc2C(=O)C1c1ccc2ccccc2n1 | -11.8% [at 42.5 µM] (inactive)
66 | CCc1cnc(C(=O)O)c(C(=O)O)c1 | 6.24% (inactive)
67 | O=[N+]([O-])c1ccc(Cl)cc1Cl | 16.5% (inactive)
68 | CCCCCC1CCC(=O)O1 (stereo not drawn) | 4.05% (inactive)
69 | Nc1nc(Cl)nc2c1ncn2[C@H]1C[C@H](O)[C@@H](CO)O1 | 10.4% (inactive)
70 | O=Cc1ccc([N+](=O)[O-])cc1 | -0.67% (inactive)
71 | C=CC(O)CCCCC (stereo not drawn) | 3.26% (inactive)
72 | Nc1ccccc1Nc1ccccc1 | -20% (inactive)
73 | FC1(F)C(F)(F)C(F)(F)C2(F)C(F)(C1(F)F)C(F)(F)C(F)(F)C1(F)C(F)(F)C(F)(F)C(F)(F)C(F)(F)C12F (stereo not drawn) | 3.05% (inactive)
74 | C=C[Si]1(C)O[Si](C)(C=C)O[Si](C)(C=C)O[Si](C)(C=C)O1 (stereo not drawn) | 1.36% (inactive)
75 | OCCOc1cccc(OCCO)c1 | 2.72% (inactive)
76 | O=C(O)COCC(=O)O | 5.49% (inactive)
77 | CCCCCCCCCC(C)C=O (stereo not drawn) | 5.87% (inactive)
78 | CC(C)CCCCCCCOC(=O)c1ccc(C(=O)OCCCCCCCC(C)C)c(C(=O)OCCCCCCCC(C)C)c1 | -18.1% (inactive)

— PubChem BioAssay (Tox21)
